# From PubChem BioAssay (NCATS)
# The source made the active and inactive calls.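 Rule for the calls: active = calcium activation more than 3 SD above the typical response in the agonist read; inactive = the rest.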
# Target: Thyrotropin-releasing hormone receptor (Homo sapiens) (UniProt P34981)
# Assay: qHTS for Small Molecule Agonists and Allosteric Enhancers of Human TRH Receptor: Validation Screen for Agonists (AID 493127);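 note: intracellular calcium rise by fluo-8 fluorescence before TRH EC20 addition; 0% is about no effect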
# Conditions: TRH receptor agonist cell assay; at 2 µM; active compounds read high
# How it was run: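 Cells 2000/well, 10% FCS, 18 h 33.5C/5% CO2 → fluo-8 Ca dye, RT 30 min–1.5 h → FDSS baseline 10 × 1 s → compound added → 230 cycles (1 s/cycle) agonist mode. TRH controls.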
# Sequence of Thyrotropin-releasing hormone receptor (Homo sapiens) (P34981 whole entry, looked up): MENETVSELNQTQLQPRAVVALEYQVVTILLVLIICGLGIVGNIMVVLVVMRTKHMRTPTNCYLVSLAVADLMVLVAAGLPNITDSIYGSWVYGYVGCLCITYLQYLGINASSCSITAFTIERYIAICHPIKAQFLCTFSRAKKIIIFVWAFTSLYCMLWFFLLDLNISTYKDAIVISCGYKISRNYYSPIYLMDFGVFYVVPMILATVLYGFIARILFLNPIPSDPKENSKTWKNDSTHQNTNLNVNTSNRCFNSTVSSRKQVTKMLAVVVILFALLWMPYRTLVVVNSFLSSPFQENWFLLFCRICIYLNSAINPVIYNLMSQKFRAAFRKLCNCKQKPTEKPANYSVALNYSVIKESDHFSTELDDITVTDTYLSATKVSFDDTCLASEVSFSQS
row,SMILES,activation
1,CC(N)Cc1c[nH]c2ccc(O)cc12 (stereo unspecified),1.38% (inactive)
2,COc1ccc2c(c1)[C@@]13CCCC[C@H]1[C@@H](C2)NCC3,0.0625% (inactive)
3,Ic1ccccc1CNC1C2CCN(CC2)C1C(c1ccccc1)c1ccccc1 (stereo unspecified),2.31% (inactive)
4,CC(C)NP(=O)(NC(C)C)OP(=O)(NC(C)C)NC(C)C,-2.75% (inactive)
5,N#CC(C#N)=Cc1cc(O)c(O)c(O)c1,0.188% (inactive)
6,CN1C2CCC1CC(OC(c1ccccc1)c1ccc(Cl)cc1)C2 (stereo unspecified),8.88% (inactive)
7,CCCCCCCCCCCCCC(=O)O[C@@H]1[C@@H](C)[C@@]2(O)[C@@H](C=C(CO)C[C@@]3(O)C(=O)C(C)=C[C@@H]23)C2C(C)(C)[C@@]21OC(C)=O (stereo partly specified),0.75% (inactive)
8,Oc1ccc2c3c1O[C@H]1c4[nH]c5ccccc5c4C[C@@]4(O)C(C2)N(CC2CC2)CCC314 (stereo partly specified),1.69% (inactive)
9,C[N+](C)(C)CC#CCOC(=O)Nc1cccc(Cl)c1,0.875% (inactive)
10,COC(=O)N1CCN(C(=O)Cc2ccc(Cl)c(Cl)c2)C(CN2CCCC2)C1 (stereo unspecified),0.875% (inactive)
11,C[C@]12Cc3cn4c(nc3C=C1CCC1C2CC[C@@]2(C)[C@H]1CC[C@@]2(O)C#N)nc1ccccc14 (stereo partly specified),-4.5% (inactive)
12,CCCn1c(=O)c2[nH]c(C3CCCC3)nc2n(CCCOC(=O)c2ccc(S(=O)(=O)F)cc2)c1=O,-5.75% (inactive)
13,CNC(=O)OCC[N+](C)(C)C,-0.438% (inactive)
14,C[N+]1(C)C2CCC1CC(OC(=O)c1c[nH]c3ccccc13)C2 (stereo unspecified),0.188% (inactive)
15,Nc1ccc(CCN2CCN(c3cccc(C(F)(F)F)c3)CC2)cc1,2.19% (inactive)
16,CC(=O)c1c(O)c(C)c(O)c(Cc2c(O)c3c(c(C(=O)/C=C/c4ccccc4)c2O)OC(C)(C)C=C3)c1O,7.12% (inactive)
17,C=CCN1CC[C@]23c4c5ccc(O)c4O[C@H]2/C(=N/NC(=O)c2ccccc2)CC[C@@]3(O)[C@H]1C5,1.44% (inactive)
18,C[C@@H]1O[C@H](C[N+](C)(C)C)CS1,11.2% (inactive)
19,CC(N)Cc1c[nH]c2ccc(OCc3cccs3)cc12 (stereo unspecified),3.5% (inactive)
20,NC(C(=O)O)c1cc(=O)[nH]o1 (stereo unspecified),0.688% (inactive)
21,CN(N=O)c1cc(O)ccc1O,-2.69% (inactive)
